Results taken from PubChem BioAssay (EPA / NIEHS).
The source made the active and inactive calls. The calls were made as follows: active = hit-call score of the fitted dose curve at least 0.9, where 1 is the maximum; inactive = score below 0.9.

Legend:
Conditions in all cases: mRNA level, 48 h; actives raise or lower the signal
[1] = read-out: Interleukin 6 Receptor (IL6R), IL6R (gene 3570); assay: LTEA_HepaRG_IL6R: Life Technologies and Expression Analysis (LTEA) Assay for Interleukin 6 Receptor (IL6R) using HepaRG (AID 2283510)
Outline: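 Cells were thawed, plated and cultured 48 h, then medium was changed to serum-free induction medium. Chemicals were added in duplicate (100 uM top, half-log steps, 0.5% DMSO) for 48 h. Lysates were analyzed by qRT-PCR for IL6R expression.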

[2] = read-out: Potassium channel subfamily K member 1 (KCNK1), KCNK1 (gene 3775); assay: LTEA_HepaRG_KCNK1: Life Technologies and Expression Analysis (LTEA) Assay for Potassium channel subfamily K member 1 (KCNK1) using HepaRG (AID 2283511)
Outline: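 HepaRG, 48 h exposure, 8-pt half-log series top 100 uM, 0.5% DMSO vehicle, duplicates. Readout: KCNK1 transcript by qRT-PCR (Fluidigm array), housekeeping-normalized; bidirectional curve fit relative to DMSO baseline.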

[3] = read-out: Keratin 19 (KRT19), KRT19 (gene 3880); assay: LTEA_HepaRG_KRT19: Life Technologies and Expression Analysis (LTEA) Assay for Keratin 19 (KRT19) using HepaRG (AID 2283512)
Outline: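 Differentiated HepaRG cells in serum-free induction medium, exposed 48 h in duplicate to 8 half-log concentrations up to 100 uM in 0.5% DMSO. KRT19 mRNA by qRT-PCR, normalized to ACTB, GAPDH, POLR2A; bidirectional fit vs DMSO.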

[4] = read-out: JUN Transcription Factor, JUN (gene 3725); assay: LTEA_HepaRG_JUN: Life Technologies and Expression Analysis (LTEA) Assay for JUN Transcription Factor using HepaRG (AID 2283513)
Outline: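 Read-out is JUN transcript level by TaqMan qRT-PCR, normalized to ACTB, GAPDH and POLR2A, after 48 h chemical treatment of HepaRG cells. Concentration-response spanned eight half-log points up to 100 uM in 0.5% DMSO.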

[5] = read-out: Lipase C (LIPC), LIPC (gene 3990); assay: LTEA_HepaRG_LIPC: Life Technologies and Expression Analysis (LTEA) Assay for Lipase C (LIPC) using HepaRG (AID 2283514)
Outline: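 HepaRG, 48 h exposure, 8-pt half-log series from 100 uM in 0.5% DMSO, duplicates. Readout: LIPC mRNA by Fluidigm qRT-PCR, housekeeping-normalized (ACTB/GAPDH/POLR2A). Gain or loss fitted bidirectionally against DMSO baseline.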

[6] = read-out: Lipoprotein lipase (LPL), LPL (gene 4023); assay: LTEA_HepaRG_LPL: Life Technologies and Expression Analysis (LTEA) Assay for Lipoprotein lipase (LPL) using HepaRG (AID 2283515)
Outline: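 HepaRG, 48 h exposure, 8-pt half-log dilutions from 100 uM, 0.5% DMSO vehicle, duplicates; qRT-PCR (Fluidigm array) of LPL mRNA vs housekeeping genes; bidirectional curve fit relative to DMSO baseline.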

[7] = read-out: MicroRNA 122 (MIR122), gene 406906; assay: LTEA_HepaRG_MIR122: Life Technologies and Expression Analysis (LTEA) Assay for MicroRNA 122 (MIR122) using HepaRG (AID 2283516); also: the transcript read is the microRNA miR-122
Outline: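 Human liver HepaRG cultures receive test chemicals for 48 h at eight half-log concentrations from 100 uM. Expression is quantified by qRT-PCR with ACTB/GAPDH/POLR2A normalization and fitted bidirectionally against 0.5% DMSO.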

[8] = read-out: matrix metalloproteinase-10 (MMP10), MMP10 (gene 4319); assay: LTEA_HepaRG_MMP10: Life Technologies and Expression Analysis (LTEA) Assay for matrix metalloproteinase-10 (MMP10) using HepaRG (AID 2283517)
Outline: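 Transcript levels come from Fluidigm qRT-PCR normalized to three housekeeping genes, with curves fitted bidirectionally against 0.5% DMSO. Human HepaRG cells were dosed for 48 hours at concentrations up to 100 uM.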

MYC, MYC (gene 4609) = assay: LTEA_HepaRG_MYC: Life Technologies and Expression Analysis (LTEA) Assay for MYC using HepaRG (AID 2283518)
Outline: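 Differentiated HepaRG cells exposed 48 h in serum-free induction medium to 8 concentrations (top 100 uM, half-log steps; 0.5% DMSO), duplicate. MYC mRNA measured by Fluidigm qRT-PCR, normalized to ACTB, GAPDH, POLR2A; bidirectional fit versus DMSO.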

[9] = read-out: matrix metalloproteinase-3 (MMP3), MMP3 (gene 4314); assay: LTEA_HepaRG_MMP3: Life Technologies and Expression Analysis (LTEA) Assay for matrix metalloproteinase-3 (MMP3) using HepaRG (AID 2283519)
Outline: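 qRT-PCR read-out of MMP3 mRNA (normalised to three housekeeping genes) in HepaRG liver cells after 48 h chemical exposure; 8-point half-log series, top 100 uM, 0.5% DMSO vehicle. Bidirectional curve fitting against DMSO baseline.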

[10] = read-out: Nuclear factor NF-kappa-B p105 subunit (Homo sapiens) (UniProt P19838); assay: LTEA_HepaRG_NFKB1: Life Technologies and Expression Analysis (LTEA) Assay for Nuclear Factor Kappa B Subunit 1 (NFKB1) using HepaRG (AID 2283521);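 also: differentiated human HepaRG liver cells in serum-free induction medium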
Outline: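 NFKB1 transcript was measured by TaqMan qRT-PCR on Fluidigm arrays, normalised to three housekeeping genes and fitted in both directions against 0.5% DMSO. HepaRG cells were dosed in duplicate for 48 h in serum-free induction medium, eight half-log steps from 100 uM.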

[11] = read-out: Protein phosphatase 2A (PPP2R4), PTPA (gene 5524); assay: LTEA_HepaRG_PPP2R4: Life Technologies and Expression Analysis (LTEA) Assay for Protein phosphatase 2A (PPP2R4) using HepaRG (AID 2283522)
Outline: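 Cells were plated, cultured 48 h, switched to serum-free induction medium, then dosed for 48 h (8 points, max 100 uM, 0.5% DMSO). RNA was isolated and PPP2R4 expression measured by TaqMan qRT-PCR.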

[12] = read-out: Phosphatase and tensin (PTEN), PTEN (gene 5728); assay: LTEA_HepaRG_PTEN: Life Technologies and Expression Analysis (LTEA) Assay for Phosphatase and tensin (PTEN) using HepaRG (AID 2283523)
Outline: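 HepaRG, 48 h exposure, 8-pt half-log series from 100 uM top, 0.5% DMSO vehicle, duplicates. Readout: Fluidigm qRT-PCR of PTEN transcript; housekeeping normalization (ACTB, GAPDH, POLR2A). Gain or loss fitted relative to DMSO baseline.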

[13] = read-out: solute carrier (SLC22A1), SLC22A1 (gene 6580); assay: LTEA_HepaRG_SLC22A1: Life Technologies and Expression Analysis (LTEA) Assay for solute carrier (SLC22A1) using HepaRG (AID 2283524);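 as to AC50: differentiated human HepaRG liver cells in serum-free induction medium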
Outline: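 qRT-PCR readout (TaqMan, Fluidigm arrays) of SLC22A1 transcript, normalized to three housekeeping genes; bidirectional curve fit relative to 0.5% DMSO vehicle. Differentiated human HepaRG cells, 48 h chemical exposure, top concentration 100 uM, half-log steps, eight points.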

[14] = read-out: Pyruvate Dehydrogenase Kinase 4 (PDK4), PDK4 (gene 5166); assay: LTEA_HepaRG_PDK4: Life Technologies and Expression Analysis (LTEA) Assay for Pyruvate Dehydrogenase Kinase 4 (PDK4) using HepaRG (AID 2283525)
Outline: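 HepaRG (human liver line), 48 h chemical exposure, 8-pt half-log CRC top 100 uM, 0.5% DMSO vehicle, duplicates. Readout: TaqMan qRT-PCR of PDK4 mRNA, housekeeping-normalized; gain/loss fit relative to DMSO baseline.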

[15] = read-out: NAD(P)H dehydrogenase [quinone] 1 (NQO1), NQO1 (gene 1728); assay: LTEA_HepaRG_NQO1: Life Technologies and Expression Analysis (LTEA) Assay for NAD(P)H dehydrogenase [quinone] 1 (NQO1) using HepaRG (AID 2283526)
Outline: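 Transcript induction or suppression is quantified by qRT-PCR in human HepaRG liver cells dosed for 48 hours. Eight half-log concentrations topping at 100 uM are used, with 0.5% DMSO as vehicle and baseline.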

[16] = read-out: Nuclear factor erythroid 2-related factor 2 (Homo sapiens) (UniProt Q16236); assay: LTEA_HepaRG_NFE2L2: Life Technologies and Expression Analysis (LTEA) Assay for Nuclear factor erythroid 2-related factor 2 (NFE2L2) Transcription Factor using HepaRG (AID 2283527)
Outline: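 HepaRG, 48 h dosing, 8-pt half-log series from 100 uM in 0.5% DMSO, duplicates. Read-out: NFE2L2 mRNA by qRT-PCR (ACTB/GAPDH/POLR2A normalization). Bidirectional curve fit vs DMSO baseline.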

[17] = read-out: succinate dehydrogenase complex iron sulfur subunit B (SDHB), SDHB (gene 6390); assay: LTEA_HepaRG_SDHB: Life Technologies and Expression Analysis (LTEA) Assay for succinate dehydrogenase complex iron sulfur subunit B (SDHB) using HepaRG (AID 2283528)
Outline: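 SDHB transcript level read by TaqMan qRT-PCR, housekeeping-normalised (ACTB, GAPDH, POLR2A), after 48 h chemical treatment of plated HepaRG cells; eight concentrations top 100 uM, half-log steps, 0.5% DMSO, duplicates; fitted both directions against DMSO.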

[18] = read-out: Signal transducer and activator of transcription 3 (Homo sapiens) (UniProt P40763); assay: LTEA_HepaRG_STAT3: Life Technologies and Expression Analysis (LTEA) Assay for Signal transducer and activator of transcription (STAT3) using HepaRG (AID 2283529)
Outline: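 HepaRG, 48 h exposure, 8-pt half-log series (top 100 uM), 0.5% DMSO vehicle, duplicates. Readout: STAT3 transcript by Fluidigm qRT-PCR, housekeeping-normalized; bidirectional fit vs DMSO baseline.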

[19] = read-out: Paternally Expressed 10 (PEG10), PEG10 (gene 23089); assay: LTEA_HepaRG_PEG10: Life Technologies and Expression Analysis (LTEA) Assay for Paternally Expressed 10 (PEG10) using HepaRG (AID 2283520);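 as to AC50: PEG10 transcript by qRT-PCR normalised to ACTB GAPDH and POLR2A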
Outline: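 Human HepaRG cultures are dosed for 48 h across an eight-point half-log series starting at 100 uM, with 0.5% DMSO as vehicle and baseline. Gain or loss of PEG10 transcript is measured by qRT-PCR and fitted in both directions.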

Measured: AC50

Signal transducer and activator of transcription 3 (Homo sapiens), sequence (P40763 whole entry, looked up): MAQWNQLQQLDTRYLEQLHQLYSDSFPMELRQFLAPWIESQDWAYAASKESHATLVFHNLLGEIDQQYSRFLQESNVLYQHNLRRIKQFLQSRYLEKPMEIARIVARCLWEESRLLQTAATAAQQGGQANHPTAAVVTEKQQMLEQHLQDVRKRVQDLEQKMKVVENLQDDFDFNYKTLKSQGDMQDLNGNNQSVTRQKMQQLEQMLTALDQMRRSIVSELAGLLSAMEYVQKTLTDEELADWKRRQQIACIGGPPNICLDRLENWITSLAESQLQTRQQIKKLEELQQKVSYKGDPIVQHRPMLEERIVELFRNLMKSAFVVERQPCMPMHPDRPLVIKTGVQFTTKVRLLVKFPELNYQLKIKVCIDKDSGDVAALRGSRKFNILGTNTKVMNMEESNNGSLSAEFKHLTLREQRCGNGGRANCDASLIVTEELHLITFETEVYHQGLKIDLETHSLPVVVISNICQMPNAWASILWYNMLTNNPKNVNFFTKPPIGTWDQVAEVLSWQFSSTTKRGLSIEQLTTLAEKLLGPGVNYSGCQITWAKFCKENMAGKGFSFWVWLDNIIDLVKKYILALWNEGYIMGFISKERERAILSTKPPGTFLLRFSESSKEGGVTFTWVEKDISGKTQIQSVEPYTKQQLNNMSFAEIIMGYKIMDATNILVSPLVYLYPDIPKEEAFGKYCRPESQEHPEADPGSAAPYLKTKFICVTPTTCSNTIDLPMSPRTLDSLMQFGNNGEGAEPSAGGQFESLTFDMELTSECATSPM
Nuclear factor erythroid 2-related factor 2 (Homo sapiens), sequence (Q16236 whole entry, looked up): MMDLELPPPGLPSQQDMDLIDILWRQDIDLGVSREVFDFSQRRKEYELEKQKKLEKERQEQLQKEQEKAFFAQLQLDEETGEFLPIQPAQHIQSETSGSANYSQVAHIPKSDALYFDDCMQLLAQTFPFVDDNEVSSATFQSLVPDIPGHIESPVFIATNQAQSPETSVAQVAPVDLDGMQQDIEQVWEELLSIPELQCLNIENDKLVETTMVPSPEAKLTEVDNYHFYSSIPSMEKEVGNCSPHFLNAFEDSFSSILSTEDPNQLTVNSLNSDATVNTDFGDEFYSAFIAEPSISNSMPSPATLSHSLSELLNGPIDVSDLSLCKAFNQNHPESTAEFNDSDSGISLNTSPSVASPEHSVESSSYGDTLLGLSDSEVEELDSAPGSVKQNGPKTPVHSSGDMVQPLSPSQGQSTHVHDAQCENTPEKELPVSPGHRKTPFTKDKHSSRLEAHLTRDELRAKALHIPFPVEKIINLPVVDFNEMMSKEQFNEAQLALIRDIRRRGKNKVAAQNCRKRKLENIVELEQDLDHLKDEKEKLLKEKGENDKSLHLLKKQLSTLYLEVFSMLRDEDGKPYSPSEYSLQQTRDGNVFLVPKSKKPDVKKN
Nuclear factor NF-kappa-B p105 subunit (Homo sapiens), sequence (P19838 whole entry, looked up): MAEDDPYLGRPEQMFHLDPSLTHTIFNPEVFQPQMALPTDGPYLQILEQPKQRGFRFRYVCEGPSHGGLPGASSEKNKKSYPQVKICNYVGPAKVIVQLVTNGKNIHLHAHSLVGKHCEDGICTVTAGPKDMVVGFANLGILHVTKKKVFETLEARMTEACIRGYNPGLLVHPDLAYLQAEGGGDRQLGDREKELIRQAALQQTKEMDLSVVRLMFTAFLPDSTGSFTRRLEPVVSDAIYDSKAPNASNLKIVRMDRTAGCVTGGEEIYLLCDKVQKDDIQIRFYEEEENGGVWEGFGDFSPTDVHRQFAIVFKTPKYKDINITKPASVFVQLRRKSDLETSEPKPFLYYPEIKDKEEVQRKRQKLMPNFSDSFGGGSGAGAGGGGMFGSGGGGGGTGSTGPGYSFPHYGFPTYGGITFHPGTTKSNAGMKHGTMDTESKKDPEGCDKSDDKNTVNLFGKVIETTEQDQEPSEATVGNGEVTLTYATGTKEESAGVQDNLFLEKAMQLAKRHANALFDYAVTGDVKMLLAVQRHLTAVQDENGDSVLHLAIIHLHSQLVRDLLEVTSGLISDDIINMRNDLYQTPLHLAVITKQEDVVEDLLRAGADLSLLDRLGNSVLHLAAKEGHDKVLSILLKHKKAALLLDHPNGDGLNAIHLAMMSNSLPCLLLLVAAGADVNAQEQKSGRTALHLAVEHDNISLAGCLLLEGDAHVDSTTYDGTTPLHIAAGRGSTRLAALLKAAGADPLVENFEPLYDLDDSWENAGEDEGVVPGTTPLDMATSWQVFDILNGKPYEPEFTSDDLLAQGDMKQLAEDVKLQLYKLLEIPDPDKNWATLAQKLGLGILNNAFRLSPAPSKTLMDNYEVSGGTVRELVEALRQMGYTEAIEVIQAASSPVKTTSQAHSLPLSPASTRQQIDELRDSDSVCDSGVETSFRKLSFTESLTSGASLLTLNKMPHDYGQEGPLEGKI

Clc1ccc(C(c2ccc(Cl)cc2)C(Cl)Cl)cc1
active: [13] 78.2 µM
inactive: [1] | [2] | [3] | [4] | [5] | [6] | [7] | [8] | MYC, MYC (gene 4609) | [9] | [10] | [11] | [12] | [14] | [15] | [16] | [17] | [18]

ClC1=C(Cl)[C@]2(Cl)[C@H]3[C@H]([C@@H]4C=C[C@H]3C4)[C@@]1(Cl)C2(Cl)Cl
inactive: [1] | [2] | [3] | [4] | [5] | [6] | [7] | [8] | [9] | [19] | [11] | [12] | [14] | [17] | [18]
active: MYC, MYC (gene 4609) 50 µM | [13] 9.92 µM

Oc1ccccc1Cl
inactive: [1] | [2] | [3] | [4] | [5] | [6] | [7] | [8] | MYC, MYC (gene 4609) | [9] | [10] | [11] | [12] | [13] | [14] | [16] | [17] | [18]

CCNS(=O)(=O)C(F)(F)C(F)(F)C(F)(F)C(F)(F)C(F)(F)C(F)(F)C(F)(F)C(F)(F)F
active: [3] 48.2 µM | [7] 48.2 µM | [19] 15.5 µM | [13] 40.5 µM | [14] 30.4 µM
inactive: [1] | [2] | [4] | [5] | [6] | [8] | MYC, MYC (gene 4609) | [9] | [11] | [12] | [16] | [17] | [18]
